Assay results: PubChem BioAssay (NCI)
“And” between values parts separate entries of the source, which are not always exact repeats. Equal values may be shown once. The panel holds about 79,000 compounds, 15% with a hit somewhere; the sample as a whole holds those more often. The source made the active and inactive calls. No stated cut-off is given here; in the data, active means growth inhibition above about 70%; inactive means the rest.

Key:
[1] = NCI Yeast Anticancer Drug Screen. Data for the rad52 strain (AID 147);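 further: 0% = growth of vehicle-treated control cultures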; settings: S. cerevisiae rad52 mutant growth inhibition, active compounds read high
How it was run: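 Here a repair-compromised yeast strain receives each compound; its growth is then quantified and normalised to vehicle-only controls.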

[2] = NCI Yeast Anticancer Drug Screen. Data for the wt1 strain (AID 149);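 further: 0% = growth of vehicle-treated wt1 cultures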; settings: S. cerevisiae wt1 strain (SPY 50644) growth inhibition, active compounds read high
How it was run: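 The wt1 strain was treated with compounds, and growth was compared with vehicle-treated cultures to give inhibition.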

[3] = NCI Yeast Anticancer Drug Screen. Data for the rad50EPP+ strain (AID 151);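 further: 0% = growth of vehicle-treated control cultures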; settings: S. cerevisiae rad50 mutant strain, active compounds read high
How it was run: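 Read-out is yeast growth inhibition relative to vehicle; cells used were the rad50EPP+ strain.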

[4] = NCI Yeast Anticancer Drug Screen. Data for the mgt1 strain (AID 153); settings: S. cerevisiae mgt1 mutant growth inhibition, active compounds read high
How it was run: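 Measured: inhibition of mgt1 yeast growth by compound, normalized to vehicle-treated cultures.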

[5] = NCI Yeast Anticancer Drug Screen. Data for the rad50 strain (AID 155);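 further: 0% = growth of vehicle-only cultures of the same strain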; settings: S. cerevisiae rad50 strain growth inhibition, active compounds read high
How it was run: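 Cells are treated with compound, grown, and their growth is then scored against vehicle-only cultures of the same repair-deficient yeast strain.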

[6] = NCI Yeast Anticancer Drug Screen. Data for the mec2-1 strain (AID 157); settings: S. cerevisiae mec2-1 strain, active compounds read high
How it was run: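 Using mec2-1 yeast: add compound, measure growth, express inhibition versus vehicle-treated cultures.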

[7] = NCI Yeast Anticancer Drug Screen. Data for the rad14 strain (AID 159);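 further: 0% = growth of vehicle-treated control cultures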; settings: S. cerevisiae rad14 strain growth inhibition, active compounds read high
How it was run: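 Readout: yeast growth inhibition, referenced to vehicle-only cultures. Strain bears a defined alteration in DNA damage repair.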

[8] = NCI Yeast Anticancer Drug Screen. Data for the sgs1 mgt1 strain (AID 161);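 further: 0% = growth of cultures given vehicle only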; settings: S. cerevisiae sgs1 mgt1 strain, active compounds read high
How it was run: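 Percent growth inhibition was derived by comparing compound-exposed mutant yeast with vehicle-exposed cultures. The strain carries alterations in DNA damage repair.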

[9] = NCI Yeast Anticancer Drug Screen. Data for the CLN2oe strain (AID 163);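 further: 0% = growth of vehicle-only control cultures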; settings: S. cerevisiae CLN2oe strain, active compounds read high
How it was run: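 Whole-cell yeast growth assay. A strain engineered for altered cell-cycle control received compound, and inhibition relative to vehicle-treated cultures was recorded.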

[10] = NCI Yeast Anticancer Drug Screen. Data for the cln2 rad14 strain (AID 165);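 further: 0% = growth equal to vehicle treated cultures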; settings: S. cerevisiae cln2 rad14 strain, active compounds read high
How it was run: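 Yeast strain cln2 rad14, bearing defects in cell cycle control and DNA repair, serves as the test system; values reflect growth inhibition compared with vehicle.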

[11] = NCI Yeast Anticancer Drug Screen. Data for the bub3 strain (AID 167); settings: S. cerevisiae bub3 mutant strain, active compounds read high
How it was run: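 Part of a panel of yeast mutants defective in DNA damage repair or cell cycle regulation. Each strain is grown with compound, and inhibition is calculated relative to solvent-treated cultures.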

[12] = NCI Yeast Anticancer Drug Screen. Data for the wt2 strain (AID 169);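 further: 0% = growth of vehicle-treated yeast cultures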; settings: S. cerevisiae wt2 strain growth inhibition, active compounds read high
How it was run: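 Treated yeast vs. vehicle-treated yeast: growth inhibition determined.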

[13] = NCI Yeast Anticancer Drug Screen. Data for the mlh1 strain (AID 171);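 further: 0% = growth of vehicle-treated control cultures of the same strain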; settings: S. cerevisiae mlh1 strain growth inhibition, active compounds read high
How it was run: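 A yeast strain with a defined genetic lesion serves as the test organism. Cultures receive compound or vehicle, and growth is measured.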

[14] = NCI Yeast Anticancer Drug Screen. Data for the sgs1 strain (AID 173);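 further: 0% = growth of vehicle-only control cultures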; settings: S. cerevisiae sgs1 mutant, active compounds read high
How it was run: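 A genetically defined yeast mutant is incubated with the test compound, and its growth is compared to that of the same strain given vehicle.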

[15] = NCI Yeast Anticancer Drug Screen. Data for the mlh1 rad18 strain (AID 175); settings: S. cerevisiae mlh1 rad18 strain growth inhibition, active compounds read high
How it was run: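 Steps: expose repair-defective yeast to compound; measure growth; express inhibition against vehicle-treated controls.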

[16] = NCI Yeast Anticancer Drug Screen. Data for the rad18 strain (AID 177); settings: S. cerevisiae rad18 mutant growth inhibition, active compounds read high
How it was run: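 Measured value is growth inhibition of a yeast strain bearing a DNA repair alteration, referenced to vehicle-treated cells.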

[17] = at 5.0 µM (retest, dose inferred, filed as 0.5)
[18] = at 50.0 µM (retest, dose inferred, filed as 5.0)

Measured: growth inhibition

O=C(O)CNC(=S)Nc1ccccc1
active: [1]; at 100.0 µM 85% | [2]; at 100.0 µM 91% | [4]; at 33.0 µM 77% | [4]; at 100.0 µM 94% | [5]; [18] 82% | [5]; at 100.0 µM 93% | [6]; [18] 85% | [6]; at 100.0 µM 90% | [7]; at 100.0 µM 91% | [8]; [18] 91% | [9]; at 100.0 µM 86% | [10]; [18] 92% | [11]; [18] 85% | [11]; at 100.0 µM 89% | [12]; at 100.0 µM 88% | [13]; at 100.0 µM 93% | [14]; at 100.0 µM 91% | [15]; [18] 70% | [16]; at 100.0 µM 82%
inactive: [1]; at 1.2 µM -72% | [1]; at 3.7 µM -88% | [1]; at 11.0 µM -22% | [1]; at 33.0 µM 54% | [2]; at 1.2 µM -52% | [2]; at 3.7 µM -52% | [2]; at 11.0 µM -47% | [2]; at 33.0 µM 43% | [3]; at 1.2 µM -86% | [3]; at 3.7 µM -35% | [3]; at 11.0 µM -74% | [3]; at 33.0 µM -40% | [3]; at 100.0 µM 56% | [4]; at 1.2 µM -36% | [4]; at 3.7 µM -17% | [4]; at 11.0 µM 6% | [5]; at 1.2 µM -67% | [5]; at 3.7 µM -68% | [5]; [17] 51% | [5]; at 11.0 µM -48% | [5]; at 33.0 µM 53% | [5]; at 50.0 µM 4.35% and 69.5% | [6]; at 1.2 µM -68% | [6]; at 3.7 µM -21% | [6]; [17] 50% | [6]; at 11.0 µM -8% | [6]; at 33.0 µM 54% | [6]; at 50.0 µM 6.5% and 52.1% | [7]; at 1.2 µM -47% | [7]; at 3.7 µM -41% | [7]; at 11.0 µM -48% | [7]; at 33.0 µM 47% | [8]; [17] -9% | [8]; at 50.0 µM 5.2% and 64.6% | [9]; at 1.2 µM 2% | [9]; at 3.7 µM -9% | [9]; at 11.0 µM -3% | [9]; at 33.0 µM 52% | [10]; [17] 63% | [10]; at 50.0 µM 36.6% and 42% | [11]; at 1.2 µM -46% | [11]; at 3.7 µM -39% | [11]; [17] 6% | [11]; at 11.0 µM -15% | [11]; at 33.0 µM 49% | [11]; at 50.0 µM 8.5% and 53.4% | [12]; at 1.2 µM -74% | [12]; at 3.7 µM -64% | [12]; at 11.0 µM -49% | [12]; at 33.0 µM 31% | [13]; at 1.2 µM -63% | [13]; at 3.7 µM -56% | [13]; at 11.0 µM -30% | [13]; at 33.0 µM 53% | [14]; at 1.2 µM -55% | [14]; at 3.7 µM -51% | [14]; at 11.0 µM -39% | [14]; at 33.0 µM 56% | [15]; [17] 33% | [15]; at 50.0 µM 3.45% and 54.6% | [16]; at 1.2 µM -56% | [16]; at 3.7 µM -17% | [16]; at 11.0 µM -21% | [16]; at 33.0 µM 53%
